Our source for the cytotoxicity call values is the antibiotic and cytotoxicity screens of Wong et al. (2023).

SMILES strings stand for the structures. About 1,500 (3.8%) of roughly 39,000 compounds were called active. The entries come from a sample that favours actives as a whole.

The subject of this experiment is HSkMC (human skeletal muscle cells). The experiment can be described thus: cytotoxicity call (relative viability < 0.9). To be noted: 10 µM.
For `COc1ccc2c(c1)C[C@H](N)C2`, the cytotoxicity call was “inactive”. The value for `Cc1cc(C(C#N)c2ccc(Cl)cc2)c(Cl)cc1NC(=O)c1cc(I)cc(I)c1O` (configuration not stated) was “inactive”; that for `CCCC(C)C1(CC)C(=O)N=C([S-])NC1=O.[Na+]` (configuration not stated) was “inactive”. For the molecule `CCOC(=O)c1c(CN2CCN(Cc3ccccc3)CC2)n(Cc2ccccc2)c2cc(Br)c(O)cc12`, the cytotoxicity call is “active”. In the case of `Nc1ccc(-c2ccc(N)cc2)cc1`, the cytotoxicity call was “inactive”.

As for `CC[C@@]1(O)C[C@H](O[C@H]2C[C@H](N(C)C)[C@H](O)[C@H](C)O2)c2c(cc3c(c2O)C(=O)c2c(O)ccc(O)c2C3=O)[C@H]1C(=O)OC`, the cytotoxicity call is “inactive”. `CC1(C)C(=O)C=CC2(C)C1=C(O)C(=O)C1(C)C2CCC2(C)C(c3ccoc3)CC3OC321` (configuration not stated): the cytotoxicity call was “active”. Then `CC(C)CC1C(=O)N2CCCC2C2(O)OC(NC(=O)C3C=C4c5cccc6[nH]c(Br)c(c56)CC4N(C)C3)(C(C)C)C(=O)N12.CS(=O)(=O)O` (configuration not stated), with “inactive”; and `Cc1cc(N2CCN(C)CC2)ncn1`, with “inactive”; and `Cc1ncc(CNC(=O)N(CCCl)N=O)c(N)n1.Cl`, with “inactive”.

With `N#CN1CCCC1`, the cytotoxicity call was “inactive”.

As for `Cl.OC1CCCCC1N1CCC(c2ccccc2)CC1` (configuration not stated), the cytotoxicity call is “inactive”. The value for `CO[C@H]1C[C@H](O[C@H]2CC[C@]3(C=O)[C@H]4CC[C@]5(C)[C@@H](C6=CC(=O)OC6)CC[C@]5(O)[C@@H]4CC[C@]3(O)C2)O[C@H](C)[C@H]1O` was “active”. Then `CC(=O)OC(C)(C)/C=C/C(=O)C(C)(O)[C@H]1[C@H](O)C[C@@]2(C)[C@H]3CC=C4[C@@H](C[C@H](O)C(=O)C4(C)C)[C@]3(C)C(=O)C[C@]12C` (some centres not stated), with “inactive”; and `CNC(=O)Oc1ccc2c(c1)C1(C)CCN(C)C1N2C.O=S(=O)(O)O` (configuration not stated), with “inactive”; and `NC(=O)c1cn([C@@H]2O[C@H](CO)[C@@H](O)[C@H]2O)c2ncnc(N)c12`, with “inactive”. As for `CCO[C@H]1[C@H]2CC[C@@H]1NC2`, the cytotoxicity call was “inactive”. Then `CC(C)Oc1ccc(CCN)cc1`, with “inactive”. Regarding `CC(=CCn1c[n+](C)c2c(N)ncnc21)CCC1(C)C(C)CCC2(C)C(C)=CCCC21.[Cl-]` (configuration not stated), the cytotoxicity call is “inactive”. Then `CC1(C)[C@@H](C=C(Br)Br)[C@@H]1C(=O)O[C@@H](C#N)c1cccc(Oc2ccccc2)c1`, with “inactive”. Regarding `C[C@@]12C(=O)OC(=O)[C@]1(C)[C@H]1CC[C@@H]2O1`, the cytotoxicity call is “active”. Turning to `Cn1ncnc2c(=O)n(C)c(=O)nc1-2`, the cytotoxicity call is “active”. Then `OCC1CCCN2CCCCC12` (configuration not stated), with “inactive”.

As for `NC(=O)CN1CC[C@@H](NC(=O)[C@@H]2CCCN2)C1=O`, the cytotoxicity call was “inactive”. Then `CC(=O)OCC1=C(C(=O)O)N2C(=O)[C@@H](NC(=O)CCC[C@@H](N)C(=O)O)[C@@H]2SC1`, with “inactive”; and `C[C@H](CO)N1C[C@H](C)[C@@H](CN(C)C(=O)Oc2cccc3ccccc23)OCc2cn(nn2)CCCC1=O`, with “inactive”; and `CN(C)c1ccc(CCN)cc1`, with “inactive”. The value for `C=C(C)[C@@H]1[C@H]2OC(=O)[C@H]1[C@]1(O)C[C@H]3O[C@]34C(=O)O[C@H]2[C@]14C` was “inactive”; that for `CC(=O)OC1CCC2(C)C(CCC3C2CCC2(C)C(C4=CC(=O)OC4)C(OC(C)=O)CC32O)C1` (configuration not stated) was “active”; that for `Cc1n[nH]c(=O)nc1N1CCN(C)CC1` was “inactive”. Then `[N-]=[N+]=NCc1ccccc1C[C@]1(C(=O)N2CCCCC2)N=C(c2ccc(OCCCO)cc2)O[C@H]1c1ccccc1N=[N+]=[N-]`, with “inactive”; and `C[N+]12CCC(CC1)C(OC(=O)C(O)(c1ccccc1)c1ccccc1)C2.[Br-]` (configuration not stated), with “inactive”.

On to `CC[C@@H](N)[C@@H](O)c1ccc(O)c(O)c1`, for which the cytotoxicity call is “active”. As to `CC(C)C[C@@H](NC(=O)[C@H](Cc1ccccc1)NC(=O)CNC(=O)[C@@H](C)NC(=O)[C@@H](N)Cc1ccc(O)cc1)C(=O)O`, the cytotoxicity call is “inactive”. Then `CCC1=C[C@@H]2[C@H](C1)C[C@]2(CN)CC(=O)O`, with “inactive”; and `Cn1ccnc1CN1CCC[C@]2(CCNC2=O)C1`, with “inactive”.

Take `CC(C)n1cnnc1CCN`: the cytotoxicity call is “inactive”.

With `C[C@]12CC[C@H](Cl)C[C@@H]1CC[C@@H]1[C@@H]2CC[C@]2(C)C(=O)CC[C@@H]12`, the cytotoxicity call is “inactive”. Consider `O.O.O.O=C([O-])C1[O][Sb]2[O]C(=O)C([O]2)C(C(=O)[O-])[O][Sb]2[O]C(=O)C1[O]2.[K+].[K+]` (configuration not stated), for which the cytotoxicity call is “inactive”. As for `C[C@H]1[C@H](O)[C@@H](C)/C=C\C=C/CC\C=C/C=C\C=C/C=C\[C@@H](O[C@@H]2O[C@H](C)[C@@H](O)[C@H](N)[C@@H]2O)C[C@H]2O[C@@](O)(C[C@@H](O)[C@@H]2C(=O)O)C[C@@H](O)[C@@H](O)CC[C@@H](O)C[C@@H](O)C[C@@H](O)CC(=O)O[C@H]1C`, the cytotoxicity call is “inactive”. The value for `CC12CC(=O)C3C(CCC4=CC(=O)CCC43C)C1CCC2=O` (configuration not stated) was “inactive”; that for `CN[C@H]1C[C@@H](N)[C@H](O)[C@@H](O[C@@H]2O[C@H](CO)[C@H](O)[C@@H]3O[C@@]4(O[C@H]23)O[C@H]([C@@H](N)CO)[C@H](O)[C@H](O)[C@H]4O)[C@@H]1O` was “active”. The value for `CC(C)(O)/C=C/C(=O)[C@](C)(O)[C@H]1[C@H](O)C[C@@]2(C)[C@H]3CC=C4[C@@H](CC(=O)C(=O)C4(C)C)[C@]3(C)C(=O)C[C@]12C` was “active”; that for `COc1cccc(-c2ccc3c(CCN)c[nH]c3c2)c1` was “inactive”. The value for `CC(=O)OCC1=C(C(=O)[O-])N2C(=O)C(NC(=O)CCCC(N)C(=O)[O-])C2SC1.[Zn+2]` (configuration not stated) was “inactive”; that for `Cc1ccc(OC(=O)N(C)C[C@@H]2OCc3ccccc3-c3c(n(C)c4ccccc34)C(=O)N([C@H](C)CO)C[C@H]2C)cc1` was “inactive”; that for `COc1ccccc1C1(N)CC1` was “inactive”. For the molecule `NC1CC1c1ccccc1.O=S(=O)(O)O` (configuration not stated), the cytotoxicity call was “inactive”. The value for `COC(=O)C[C@H]1CC[C@@H]2NC[C@@H](O)COC[C@H]2O1` was “inactive”; that for `Cc1nnc(N2CCC[C@]3(CNCCO3)C2)o1` was “inactive”; that for `CI.O=C(COc1ccc(Cl)cc1Cl)OC[C@H]1CCCN2CCCC[C@@H]12` was “inactive”. Then `C[C@@H]1O[C@@H](O[C@H]2CC[C@]3(C=O)[C@H]4CC[C@]5(C)[C@@H](C6=CC(=O)OC6)CC[C@]5(O)[C@@H]4CC[C@]3(O)C2)[C@H](O)[C@H](O)[C@H]1O`, with “active”.

With `Nc1ccccc1-c1ccccc1`, the cytotoxicity call is “inactive”. For `C[C@H]1CN([C@@H](C)CO)C(=O)CCCn2cc(nn2)CO[C@H]1CN(C)C(=O)Oc1ccc2ccccc2c1`, the cytotoxicity call is “inactive”. Then `C=C(C)[C@@H]1CCC(C)=C[C@H]1c1c(O)cc(CCCCC)cc1O`, with “active”; and `CNC(=O)[C@H]1Cn2ccnc2C2(CCNCC2)O1`, with “inactive”; and `[N-]=[N+]=NCc1ccccc1C[C@]1(C(=O)NCCN2CCOCC2)N=C(c2ccc(OCCCO)cc2)O[C@H]1c1ccccc1N=[N+]=[N-]`, with “inactive”. Then `c1cc2c(cc1CN1CCNCC1)OCO2`, with “inactive”; and `CN1C[C@@H](NC(=O)C2CC2)[C@H]2OCCC[C@H]21`, with “inactive”.

On to `Cl.c1ccc2c(c1)OCC(C1=NCCN1)O2` (configuration not stated), for which the cytotoxicity call is “inactive”. Then `CN1CCC2(C)c3cc(O)ccc3N(C)C12.O=C(O)C=CC(=O)O` (configuration not stated), with “inactive”. The value for `COP(=O)(OC)OC(Br)C(Cl)(Cl)Br` (configuration not stated) was “inactive”; that for `CC(C)C12OC1C1OC13C1(C)CCC4=C(COC4=O)C1CC1OC13C2O` (configuration not stated) was “inactive”. Then `COc1ccc(OC)c(C(O)C(C)N)c1.Cl` (configuration not stated), with “inactive”.

Regarding `Cc1cc([C@@H](C#N)c2ccc(Cl)cc2)c(Cl)cc1NC(=O)c1cc(I)cc(I)c1O`, the cytotoxicity call was “active”.

As to `CC(=O)CC1CCCCN1.Cl` (configuration not stated), the cytotoxicity call is “inactive”. Then `c1ccc2cc3c(cc2c1)-c1cccc2cccc-3c12`, with “inactive”; and `C=C(C)C1C2OC(=O)C1C1(O)CC3OC34C(=O)OC2C14C` (configuration not stated), with “inactive”; and `CCC(COC(=O)c1cc(OC)c(OC)c(OC)c1)(c1ccccc1)N(C)C.O=C(O)C=CC(=O)O` (configuration not stated), with “inactive”. The value for `C[C@@H]1CN([C@H](C)CO)C(=O)c2c(c3ccccc3n2C)-c2ccccc2CO[C@@H]1CN(C)C(=O)Oc1ccccc1` was “inactive”; that for `CC(=O)NN1Cc2ccccc2C1=N` was “inactive”. Regarding `CC1=NCCc2c1[nH]c1cc(O)ccc21.Cl.O.O`, the cytotoxicity call is “inactive”. The value for `COC(=O)[C@]1(Cc2ccccc2CN=[N+]=[N-])N=C(c2ccc(OCCCO)cc2)O[C@@H]1c1ccccc1CN=[N+]=[N-]` was “inactive”; that for `CO[C@@H]1C[C@@H](C[C@H]2CC[C@H](C)[C@H]([C@@H](C)C(=O)O)O2)O[C@]2(O[C@](C)([C@H]3CC[C@@](C)([C@H]4O[C@@H]([C@H]5O[C@@](O)(CO)[C@H](C)C[C@@H]5C)C[C@@H]4C)O3)C[C@H]2C)[C@@H]1C` was “active”.

`CC[C@@H](C)[C@H]1NC(=O)C(C(C)=O)=C1O`: the cytotoxicity call is “inactive”. Then `O=C1CO[C@]2(CNCCOC2)CN1CC1CC1`, with “inactive”; and `Cc1ncc(CNC(=O)N(CCCl)[NH2+][O-])c(N)n1`, with “inactive”. The value for `COc1c2c(cc3c1OCO3)CC[N+](C)=C2.[Cl-]` was “inactive”; that for `CCN1C[C@H]2CN(Cc3nccn3C)C[C@H]2C1=O` was “inactive”; that for `CC1=C[C@H]2O[C@@H]3[C@H](O)[C@@H](O[C@H]4O[C@H](CO)[C@@H](O)[C@H](O)[C@H]4O)[C@](C)([C@@]2(CO)CC1)[C@]31CO1` was “active”.

In the case of `COc1cc([C@@H](O)CN)ccc1O`, the cytotoxicity call was “inactive”. Then `N.N.[Cl][Pt][Cl]`, with “inactive”.
